Assays:
Test in all cases: MAPPIT interaction score (arbitrary units); higher = stronger binary interaction signal, active = hit call of the paper;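 active = MAPPIT score above the 99th percentile of random reference set scores in the same batch; inactive = at or below it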
[1] = target: CG15576; conditions: MAPPIT configuration: N-N; pair source set: Curagen_low_conf
[2] = target: CG15728; conditions: MAPPIT configuration: N-C; pair source set: screen_3
[3] = target: CG17776; conditions: MAPPIT configuration: N-N; pair source set: Lit-BS-16
[4] = target: CG15449; conditions: MAPPIT configuration: N-N; pair source set: Finley_Y2H
[5] = target: CG5946; conditions: MAPPIT configuration: N-N; pair source set: Finley_Y2H
[6] = target: PHDP; conditions: MAPPIT configuration: N-N; pair source set: Finley_Y2H
[7] = target: Prim2; conditions: MAPPIT configuration: N-N; pair source set: Finley_Y2H
[8] = target: CG15514; conditions: MAPPIT configuration: N-N
[9] = target: CG15529; conditions: MAPPIT configuration: N-C; pair source set: screen_4
[10] = target: CG17162; conditions: MAPPIT configuration: N-C; pair source set: screen_3
[11] = target: CG16904; conditions: MAPPIT configuration: N-N; pair source set: Curagen_low_conf
[12] = target: CG2865; conditions: MAPPIT configuration: N-N; pair source set: Curagen_low_conf
[13] = target: Cul3; conditions: pair source set: Lit-BM-16
[14] = target: puc; conditions: pair source set: Lit-BM-16
[15] = target: spir; conditions: MAPPIT configuration: N-N; pair source set: Curagen_low_conf
[16] = target: CG15443; conditions: MAPPIT configuration: N-N; pair source set: Curagen_low_conf
[17] = target: Gs1; conditions: MAPPIT configuration: N-N; pair source set: DPIM
[18] = target: Mpp6; conditions: MAPPIT configuration: N-N; pair source set: DPIM
[19] = target: CG15482; conditions: MAPPIT configuration: N-N; pair source set: screen_1
[20] = target: CG33096; conditions: MAPPIT configuration: N-N; pair source set: Finley_Y2H
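Further: HEK293T cells with Epo stimulation, STAT-responsive firefly luciferase reporter, fold induction versus unstimulated cells divided by the larger fold induction of two negative controls lacking either bait or prey.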

B1: Yp3 (protein)
chain: MMSLRICLLATCLLVAAHASKDASNDRLKPTKWLTATELENVPSLNDITWERLENQPLEQGAKVIEKIYHVGQIKHDLTPSFVPSPSNVPVWIIKSNGQKVECKLNNYVETAKAQPGFGEDEVTIVLTGLPKTSPAQQKAMRRLIQAYVQKYNLQQLQKNAQEQQQQLKSSDYDYTSSEEAADQWKSAKAASGDLIIIDLGSTLTNFKRYAMLDVLNTGAMIGQTLIDLTNKGVPQEIIHLIGQGISAHVAGAAGNKYTAQTGHKLRRITGLDPAKVLSKRPQILGGLSRGDADFVDAIHTSTFAMGTPIRCGDVDFYPNGPSTGVPGSENVIEAVARATRYFAESVRPGSERNFPAVPANSLKQYKEQDGFGKRAYMGLQIDYDLRGDYILEVNAKSPFGQRSPAHKQAAYHGMHHAQN
With B1 the MAPPIT interaction score [1] was 0.532 (inactive).

B2: REPTOR-BP (protein)
chain: MADMEIQSNKMSITEETQVQTRKECGKRGRKPGRKTSTEKLDMKAKLERSRQSARECRARKKLRYQYLEELVADREKAVVALRTELERLIQWNNQLSESNTPTNNDQLLQELGILKQE
For B2, the MAPPIT interaction score [2] was 1.49 (inactive) and the MAPPIT interaction score [3] was -0.21 (inactive).

B3: RhoGAP68F (protein)
chain: MDAHSRFAPRLPGPAINPIVDNSDEPQPSLSDLHDFEPKLEFDDTELLAPSPLEKDVMVGDFVLAEDPELEPEEDVNPLEDDFEDQLREQSENFQTPRNKCDFLGTDKQGRHIFGIYASRFPEKSQLEGFVREIIKEIEPFVENDYILVYFHQGLKEDNKPSAQFLWNSYKELDRNFRKNLKTLYVVHPTWFIRVIWNFFSPFISDKFRKKLVYISSLDELRQALGLNKLKLPDNICDLDDKLNPSRKPSTPPPSSNINASRQQQHKMATTHQFGVPLKFIVMNSPCLNSIPPIVRKCVDSLSITGVIDTEGIFRRSGNHSEIMALKERVNRGEDVDLKSVNVHVIAGLLKSFLRDLAEPLLTFELYEDVTGFLDWPKEERSRNVTQLIREKLPEENYELFKYIVEFLVRVMDCEDLNKMTSSNLAIVFGPNFLWSRSTSTSLEEIAPINAFVDFVLQNHKDIYLIDVNQRTVSVD
For B3, the MAPPIT interaction score [4] was 0.0825 (inactive), the MAPPIT interaction score [5] was 0.206 (inactive) and the MAPPIT interaction score [6] was 0.248 (inactive). For the same binder, the MAPPIT interaction score [7] was 3.38 (active).

B4: Spt6 (protein)
chain: MAEFLDSEAEESEEEEELDVNERKRLKKLKAAVSDSSEEEEDDEERLREELKDLIDDNPIEEDDGSGYDSDGVGSGKKRKKHEDDDLDDRLEDDDYDLIEENLGVKVERRKRFKRLRRIHDNESDGEEQHVDEGLVREQIAEQLFDENDESIGHRSERSHREADDYDDVDTESDADDFIVDDNGRPIAEKKKKRRPIFTDASLQEGQDIFGVDFDYDDFSKYEEDDYEDDSEGDEYDEDLGVGDDTRVKKKKALKKKVVKKTIFDIYEPSELKRGHFTDMDNEIRKTDIPERMQLREVPVTPVPEGSDELDLEAEWIYKYAFCKHTVSEQEKPESREKMRKPPTTVNKIKQTLEFIRNQQLEVPFIAFYRKEYVKPELNIDDLWKVYYYDGIWCQLNERKRKLKVLFEKMRQFQLDTLCADTDQPVPDDVRLILDSDFERLADVQSMEELKDVHMYFLLNYSHELPRMQAEQRRKAIQERREAKARRQAAAAENGDDAAEAIVVPEPEDDDDPELIDYQLKQASNSSPYAVFRKAGICGFAKHFGLTPEQYAENLRDNYQRNEITQESIGPTELAKQYLSPRFMTTDEVIHAAKYVVARQLAQEPLLRKTMREVYFDRARINIRPTKNGMVLIDENSPVYSMKYVAKKPVSDLFGDQFIKLMMAEEEKLLEITFLEEFEGNACANGTPGDYVEESKALYQLDQFAKHVQEWNKLRAECVQLALQKWVIPDLIKELRSTLHEEAQQFVLRSCTGKLYKWLKVAPYKPQLPPDFGYEEWSTLRGIRVLGLAYDPDHSVAAFCAVTTVEGDISDYLRLPNILKRKNSYNLEEKAQKLADLRKLSDFIKMKKPHIVVIGAESRDAQNIQADIKEILHELETSEQFPPIEVEIIDNELAKIYANSKKGESDFKEYPPLLKQAASLARKMQDPLVEYSQLCDADDEILCLRYHPLQERVPREQLLEQLSLQFINRTSEVGLDINLMVQNSRTINLLQYICGLGPRKGQALLKLLKQSNQRLENRTQLVTVCHLGPRVFINCSGFIKIDTSSLGDSTEAYVEVLDGSRVHPETYEWARKMAIDAMEYDDEETNPAGALEEILESPERLKDLDLDAFAVELERQGFGSKSITLYDIRNELSCLYKDYRTPYTKPSAEELFDMLTKETPDSFYVGKCVTAMVTGFTYRRPQGDQLDSANPVRLDSNESWQCPFCHKDDFPELSEVWNHFDANACPGQPSGVRVRLENGLPGFIHIKNLSDRQVRNPEERVRVSQMIHVRIIKIDIDRFSVECSSRTADLKDVNNEWRPRRDNYYDYVTEEQDNRKVSDAKARALKRKIYARRVIAHPSFFNKSYAEVVAMLAEADQGEVALRPSSKSKDHLTATWKVADDIFQHIDVREEGKENDFSLGRSLWIGTEEFEDLDEIIARHIMPMALAARELIQYKYYKPNMVTGDENERDVMEKLLREEKANDPKKIHYFFTASRAMPGKFLLSYLPKTKVRHEYVTVMPEGYRFRGQIFDTVNSLLRWFKEHWLDPTATPASASASNLTPLHLMRPPPTISSSSQTSLGPQAPYSVTGSVTGGTPRSGISSAVGGGGSSAYSITQSITGYGTSGSSAPGAGVSSSHYGSSSTPSFGAINTPYTPSGQTPFMTPYTPHASQTPRYGHNVPSPSSQSSSSQRHHYGSSSGTGSTPRYHDMGGGGGGGVGGGGGSNAYSMQPHHQQRAKENLDWQLANDAWARRRPQQHQSHQSYHAQQQHHHSQQQPHMGMSMNMGITMSLGRGTGGGGGGGYGSTPVNDYSTGGGHNRGMSSKASVRSTPRTNASPHSMNLGDATPLYDEN
With B4 the MAPPIT interaction score ([8]; pair source set: screen_1) was 2.16 (inactive) and the MAPPIT interaction score ([8]; pair source set: screen_2) was 1.63 (inactive).

B5: CG3817 (protein)
chain: MALLTEKRVKKTHAPASDSSPEESDSEGSQNSASEAEGNAGWADSIQKVLKTTKPKTQKKTVLARAKKSQAAVRFQKDAANKKPGFDFEIEKADVKEEDEGDNHEDEKPQASALDATLTKQQRKNVPLQLRVKPSFRDMERERTLRKVATRGVVQFFNAVRIQQKDLQQQLEEAGPLDSRQDAVLNNINKRKFLDVLMSGKRAKSTPVDNAVKKEEQETDDDDEDKGSSGKKKSEWSVLREDFMTNKKIKHWDEEDDDEEGHNDEADDSDYDDGEE
In the case of B5, the MAPPIT interaction score [9] is reported as 1.02 (inactive).

B6: p38c (protein)
chain: MPEFVRVAINESLWEFPDIYEFVRFLGGGSFGQVAKVRLRGTENYFAMKRLMRPFEREEDAKGTYREIRLLKHMNHRNVISLLNVFHPPAHNMMEFQQVYLVTHLMDADLHRYSRSKRMSDQEIRIILYQILRGLKYIHSAGVVHRDLKPCNIAVNGNSEVRILDFGLSRMCADKMTDHVGTMWYLAPEIIFLRGQYTKAIDVWSVGCILAELITDRVLFRGENYVSQIRCLINIMGTPTREFITGISMERSRNYLEGYPLRQRCDFHHLFMGYDVQAIDLMEKMLEMVPEKRITAAEAMLHPYLRDLIEPHHHAEDTAPVYDQNFENMVLPVKCWKELVSHEIRNFRPDQLDLHF
In the case of B6, the MAPPIT interaction score [10] is reported as 0.769 (inactive).

B7: Nedd8 (protein)
chain: MLIKVKTLTGKEIEIDIEPTDKVDRIKERVEEKEGIPPQQQRLIFSGKQMNDDKTAADYKVQGGSVLHLVLALRGGDSILTPCV
With B7 the MAPPIT interaction score [1] was 1.7 (inactive).

B8: rdx (protein)
chain: MFEPYVKIKKKRSVNEIYENENLEQQQHHLQQQQQQPATSDNCCCENGEPQNAPEVATATVAATSVAATSAAATVATGAAASSSSSGNCSRLQQLISTPPVLLRRSSLQQQQHQQQQHHPHTPAATATPPQQQQQQQAAPSVLQQHLGHLNYESGATAAAAATAAAAAATVATSRSGSATLAQHLATPSNILQAAFGSSNLQHILTRSAPSPSSSAISSNNCSSACAGNTHYNGGNSNSGSSSSNSNHHSNSIIASRLFGAASSSSSSSSSSASASSSSVAASSSSSSHHLHSHHSALTNSITNRINQSIRRHLNQQQHHHPLSASSSSASASPSASTSSSSSYQQSSVQQQHYNCAHPAQQQQHHHHHHSSSSSSSSSSSSSHHHHNSSSSSNSNNQQQPQQSPLCLVLLVKCPNSKEFCNAAANFCDKRLPVNECQASQTARVTSNLHASSSTMAVSRVPSPPLPEVNTPVAENWCYTQVKVVKFSYMWTINNFSFCREEMGEVLKSSTFSAGANDKLKWCLRVNPKGLDEESKDYLSLYLLLVSCNKSEVRAKFKFSILNAKREETKAMESQRAYRFVQGKDWGFKKFIRRDFLLDEANGLLPEDKLTIFCEVSVVADSVNISGQSNIVQFKVPECKLSEDLGNLFDNEKFSDVTLSVGGREFQAHKAILAARSDVFAAMFEHEMEERKLNRVAITDVDHEVLKEMLRFIYTGKAPNLEKMADDLLAAADKYALEKLKVMCEEALCVNLSVETAAETLILADLHSADQLKAQTIDFINTHATDVMETSGWQNMITTHSHLIAEAFRALATQQIPPIGPPRKRVKMS
With B8 the MAPPIT interaction score [11] was -0.125 (inactive), the MAPPIT interaction score [12] was -0.131 (inactive) and the MAPPIT interaction score ([13]; MAPPIT configuration: N-C) was 1.12 (inactive). For the same binder, the MAPPIT interaction score ([13]; MAPPIT configuration: N-N) was 0.911 (inactive), the MAPPIT interaction score ([14]; MAPPIT configuration: N-C) was 0.404 (inactive) and the MAPPIT interaction score ([14]; MAPPIT configuration: N-N) was 0.467 (inactive). The MAPPIT interaction score [15] was 0.125 (inactive).

B9: eEF5 (protein)
chain: MAELDDQFETTDSGASTTYPMQCSALRKNGFVMLKSRPCKIVEMSTSKTGKHGHAKVHMVGIDIFSNKKYEDICPSTHNMDVPNVKREDLQLIAISDDSFLTLMTESGDLREDLKVPEGELGEQLRLDFDSGKDLLCTVLKACGEECVIAIKTNTALDK
In the case of B9, the MAPPIT interaction score [16] is reported as 0.896 (inactive), the MAPPIT interaction score [17] is reported as 0.522 (inactive) and the MAPPIT interaction score [18] is reported as -0.193 (inactive).

B10: trbd (protein)
chain: MCDTKDDAQKWKCETCTYENYPSSLKCTMCQASKPLLNEDIFRLSPAQESCTVAEEAAAVEVAVMSPTPSSTCYSLQPQSQARQSNVADSEKWPCKVCTYLNWPRSLRCVQCCTKRGGEAIERGKKDMDNEADGDRAGEALQALRISGSEENLANKPVQLIGATASHRLSLSRGIDDATHLNNLANASHNQSQSQHRQPVLQQQMQLQLQPQQQRESSSSAAVPPQQQKQCYVSKWACNSCTYENWPRSIKCSMCGKTREREISGSQNDLHASSSLNSQEENQQQLQQPNVDTVSVNNSFNKKHIYQLGSSETINNCDTLQERQERRQRQIRRQVDWQWLNACLGVVENNYSAVEAYLSCGGNPARSLTSTEIAALNRNSAFDVGHTLIHLAIRFHREEMLPMLLDQISGSGPGIKRVPSYVAPDLAADIRRHFANTLRLRKSGLPCHYVQKHATFALPAEIEELPIPIQEQLYDELLDRDAQKQLETPPPALNWSLEITARLSSRMFVLWNRSAGDCLLDSAMQATWGVFDRDNILRRALADTLHQCGHVFFTRWKEYEMLQASMLHFTLEDSQFEEDWSTLLSLAGQPGSSLEQLHIFALAHILRRPIIVYGVKYVKSFRGEDIGYARFEGVYLPLFWDQNFCTKSPIALGYTRGHFSALVPMEPFTRIDGRRDDVEDVTYLPLMDCELKLLPIHFLTQSEVGNEESMMRQWLDVCVTDGGLLVAQQKLSKRPLLVAQMLEEWLNHYRRIAQVITAPFIRRPQITHYSSDGDSDEE
B10 was tested, and the MAPPIT interaction score [19] was -0.138 (inactive) and the MAPPIT interaction score [20] was 0.0624 (inactive).
